PGK inhibitor: qHTS Assay to Find Inhibitors of Phosphoglycerate Kinase; PGK/GAPDH coupled, Kinase-Glo luminescence, 60 min; Potency, µM (top dose mostly 57.5 µM), for the others: at the highest dose activity change, negative = inhibition, usual class: inhibitors; actives 0.043% (n = 380,000); AID 602233, 2012; also: potency is read from the fitted curve at half-maximal effect; nearly all actives have a fitted effect of over 60% in size
Target sequence (P07378 whole entry, looked up): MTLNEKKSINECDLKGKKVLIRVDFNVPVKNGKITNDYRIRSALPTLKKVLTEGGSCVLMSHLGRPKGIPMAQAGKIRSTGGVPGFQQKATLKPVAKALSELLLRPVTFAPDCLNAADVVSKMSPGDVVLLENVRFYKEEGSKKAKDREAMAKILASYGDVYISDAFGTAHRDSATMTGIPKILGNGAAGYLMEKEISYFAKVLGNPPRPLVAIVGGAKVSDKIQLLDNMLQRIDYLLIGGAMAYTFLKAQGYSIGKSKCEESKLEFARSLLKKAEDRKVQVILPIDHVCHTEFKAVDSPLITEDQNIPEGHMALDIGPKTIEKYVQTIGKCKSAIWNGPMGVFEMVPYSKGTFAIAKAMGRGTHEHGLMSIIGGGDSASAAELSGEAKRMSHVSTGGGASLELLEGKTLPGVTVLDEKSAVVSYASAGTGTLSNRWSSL
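Luminescent ATP detection (Kinase-Glo Plus) follows a 60-minute room-temperature incubation, with wells lacking PGK as controls. Buffer: 100 mM TEA (pH 7.6), 5 mM MgCl2, 0.01% Tween-20. Coupling enzyme GAPDH (100 nM final) supplies unstable 1,3-BPG in-well.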
PI4K2A block: qHTS for small molecular inhibitors of PI4K2A. purified PI4K2A, ADP-Glo luminescence, 1 h; active compounds read low. AID 1346378, 2018. actives 0.13% (n = 420,000). Phosphatidylinositol 4-kinase type 2-alpha (Homo sapiens), Q9BTU6. activity change, negative = inhibition, % at 76.9 µM; in the data active = activity change below about -50%; inconclusive = mostly about -30% to -49%;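 also: -100% = wells without enzyme as full effect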
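Compounds are screened against recombinant PI4K2A using PI as substrate and ATP, the latter dispensed at 300 microM. Reactions run one hour at ambient temperature before ADP-Glo detection; full inhibition defined by wells lacking enzyme.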
PI5P4K alpha inh: qHTS for Inhibitors of phosphatidylinositol 5-phosphate 4-kinase (PI5P4K) | PI5P4Kalpha enzyme, ADP-Glo luminescence, 60 min; active compounds read low | AID 652105, 2013 | actives 1.2% (n = 330,000) | max response, %; active = max response of -50% or lower; inconclusive = between -30% and -50%; inactive = -30% or higher; also: value at the top dose of about 77 µM
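Luminescence from ADP-Glo served as readout of PI5P4Kalpha activity in a qHTS format. Reaction: enzyme, substrate, compound, ATP at 5 microM final, 60 min at RT.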
Pin1 inhibitor: qHTS Assay to Find Inhibitors of Pin1 | Peptidyl-prolyl cis-trans isomerase NIMA-interacting 1 (Homo sapiens), Q13526 | actives 0.009% (n = 390,000) | AID 504891, 2011 | Potency, µM (top dose mostly 115 µM), for inactives: at the highest dose activity, negative = inhibition, hits mostly inhibitors | Pin1 FP peptide displacement, HiFluor488, 10 min; active = well fitted inhibition curve with a large enough effect in the polarisation, with a control signal flat, not every such curve was filed as active; inconclusive = small, poorly fitted or top-dose-only effect, or effect the other way, or a change in a side signal; inactive = no such curve, though single readings can be large or run the other way; the % refers to the polarisation; also: potency is read from the fitted curve at half-maximal effect
Tb PFK inh: qHTS Assay to Find Inhibitors of T. brucei phosphofructokinase; ATP-dependent 6-phosphofructokinase (Trypanosoma brucei brucei), O15648; T. brucei PFK, ADP-Glo luminescence; Potency, µM (highest dose often 57.5 µM), without a hit: at the highest dose activity, negative = inhibition, most hits filed as inhibitors; actives 0.17% (n = 330,000); AID 485367, 2010;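 also: potency is read from the fitted curve at half-maximal effect; 0% = uninhibited 1x PFK enzyme wells and -100% = no-enzyme wells; nearly all actives have a fitted effect of over 60% in size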
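In TEA buffer at pH 8.0 with 5 mM MgCl2, enzyme (1.25 nM) converted F6P (0.5 mM) and ATP (0.1 mM) for 45 min at room temperature. ADP product was read by luciferase luminescence.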
* marks the source's active call; other numbers are inactive results; i = inactive; ? = inconclusive; nt = not tested or not shown. Shown is part of a subset that was picked to be rich in hits. Unless noted, calls follow the shape of the dose curve; as a rule, active = well fitted curve in the direction sought with a large enough effect; inconclusive = small, poorly fitted or top-dose-only effect, or another doubt; inactive = no such curve, though single readings can be large; an effect the other way counts as inactive or inconclusive. Unless noted, % is scaled to controls: 0 for no effect and ±100 for the full control effect.

SMILES | PGK inhibitor | PI4K2A block | PI5P4K alpha inh | Pin1 inhibitor | Tb PFK inh
Cc1ccc(C2C(C#N)=C(N)SC(N)=C2C#N)c(C)c1 | 4% | -19 | -63* | ? | 3%
COc1ccc(-c2c(C#N)c(SCC(N)=O)nc3c2CCCC3)cc1 | -1% | 2 | 0 | 2% | 2%
O=C(O)c1cc(N=Nc2c(O)[nH]c3ccc([N+](=O)[O-])cc23)ccc1Cl | nt | -3 | -73* | 9% | -6%
Cn1c(SCc2cccc(F)c2)nnc1-c1ccccn1 | -6% | -3 | 0 | -2% | 0%
Cc1cc2oc(=O)cc(CN(C)Cc3ccccc3F)c2cc1Cl | -7% | -2 | 12 | 6% | -1%
CSc1ccc(/C=N/Nc2cccc(C(=O)O)c2)cc1 | ? | -7 | -99* | 19µM* | -13%
C/C=C\C=C/C(=O)Nc1cccc(C2=NOC3(C2)C[C@@H](C(N)=O)N(C(=O)COc2ccc(Cl)cc2)C3)c1 (stereo partly specified) | i | 7 | ? | 27% | -14%
O=C(CSc1ccsc1[N+](=O)[O-])Nc1cccc(F)c1 | -29% | -4 | -77* | ? | -29%
COC1=CC(=O)C=C(OC)C1=O | 4% | -7 | -51* | -8% | nt
Cc1nnc2ccc(-c3ccc(NS(C)(=O)=O)cc3)nn12 | -1% | -2 | -5 | -7% | 1%
CCOc1ccccc1CNC(=O)C1CCN(c2nc3ccccc3nc2C(F)(F)F)CC1 | 2% | -1 | nt | -2% | nt
O=C(O)c1ccc(/C=N\Nc2ccccn2)cc1 | -28% | -62* | -27 | -1% | nt
Cn1cccc1/C=C1\CCc2ccccc2C1=O | ? | -56* | -8 | 11% | -21%
CCOc1ccc(NC(=O)Nc2cc(C)ccc2F)cc1 | -27% | -64* | nt | -2% | -10%
COC(=O)/C=C/COc1ccccc1[N+](=O)[O-] | -9% | 1 | -67* | 0% | -2%
O=C(N/N=C/c1cc(Br)c(O)c(Br)c1)c1cc2c(ccc3ccccc32)o1 | -24% | 0 | -103* | nt | 12%
Cc1ccccc1NC(=O)CSc1n[nH]c(-c2ccco2)n1 | -3% | 2 | 3 | -10% | -3%
Cc1ccc(N=C2NC(=O)/C(=C\c3ccco3)S2)cc1 | -4% | -9 | -57* | 1% | 1%
CCC(=O)Nc1ccc(C(=O)CSc2nnc(-c3ccccc3F)n2C2CC2)cc1 | -7% | -10 | -51* | 0% | 0%
COc1cc(/C=C2/C(=N)N3C(=NC2=O)SN=C3S(=O)(=O)C(C)C)ccc1OC(=O)c1ccco1 | i | -9 | -75* | 35% | -4%
O=C(Nc1ccc(NC(=O)c2ccccc2Br)cc1)c1ccccc1 | i | -1 | -6 | -2% | -2%
CNC(=O)Nc1ccc(Cn2cc(C(F)(F)F)ccc2=O)cc1 | 2% | -19 | -7 | -7% | -3%
O=C(Nc1ccc(Cl)cc1C(=O)O)c1ccc2c(c1)C(=O)N(Cc1ccco1)C2=O | -3% | -3 | -75* | nt | -9%
Cc1ccc(Cc2cnc(N3C(=N)SC(c4ccccc4)C3=O)s2)cc1 (stereo unspecified) | -3% | 5 | -73* | -15% | 5%
C=CC[C@@H](CC(=O)N(CCO)Cc1ccccc1)C(=O)N[C@@H](COC(=O)[C@@H](CC=C)CC(=O)OC(C)(C)C)Cc1c[nH]c2ccccc12 | 4% | -5 | -2 | ? | -3%
Cc1nccn1CCCNC(=O)CC1C(=O)NCCN1Cc1ccccc1C(F)(F)F (stereo unspecified) | 6% | -3 | 2 | 6% | 12%
COCCNC(=O)C(c1ccc(F)cc1)N(Cc1ccccc1)C(=O)CCC(=O)Nc1nccs1 (stereo unspecified) | 2% | -3 | 1 | -2% | 1%
CC(C)CN1C(=O)c2ccc(C(=O)Nc3ccccc3C(=O)O)cc2C1=O | i | -1 | -64* | -4% | 5%
CCc1ccc(N=C2NC(=O)/C(=C/c3cc(Br)c(OCC(=O)O)c(OC)c3)S2)cc1 | -28% | -6 | -97* | nt | -16%
Cc1ccc(-c2ccc(S(=O)(=O)N3CCCC3)cc2)cc1 | -12% | -10 | -1 | -1% | 1%

Screening results: PubChem, National Center for Advancing Translational Sciences (NCATS)
